Experimental data from the supplement of paper PMC11732987, “Enantioselective OTUD7B fragment discovery through chemoproteomics screening and high-throughput optimisation” (Communications Chemistry, 2025).

Compound: ClCC(=O)N1CCc2cc(Cl)c(Cl)cc2C1
Experiment: log2 ratio of Biotin-Ahx-Ub-VS probe labelling (compound/DMSO); higher = less target engagement, active = hit call of the paper (q ≤ 0.05, log2 ratio ≤ -1)
Conditions: compound concentration: 50uM; treatment time: 3 h
Outline: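 DUBs in HEK293T lysate were labelled with Biotin-Ahx-Ub-VS (0.5 µM final, 1 h) after a 3 h treatment with compound at 50 or 200 µM or with DMSO, done in triplicate on 495 µg of lysate per sample. NeutrAvidin-enriched proteins were digested with LysC and trypsin and run by diaPASEF LC-MS/MS. Median-normalised label-free quantities gave average base-two log ratios of compound to DMSO by unpaired t-test, restricted to proteins with at least 2 unique peptides.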

Sequence of UniProt Q70CQ2 (Q70CQ2 whole entry): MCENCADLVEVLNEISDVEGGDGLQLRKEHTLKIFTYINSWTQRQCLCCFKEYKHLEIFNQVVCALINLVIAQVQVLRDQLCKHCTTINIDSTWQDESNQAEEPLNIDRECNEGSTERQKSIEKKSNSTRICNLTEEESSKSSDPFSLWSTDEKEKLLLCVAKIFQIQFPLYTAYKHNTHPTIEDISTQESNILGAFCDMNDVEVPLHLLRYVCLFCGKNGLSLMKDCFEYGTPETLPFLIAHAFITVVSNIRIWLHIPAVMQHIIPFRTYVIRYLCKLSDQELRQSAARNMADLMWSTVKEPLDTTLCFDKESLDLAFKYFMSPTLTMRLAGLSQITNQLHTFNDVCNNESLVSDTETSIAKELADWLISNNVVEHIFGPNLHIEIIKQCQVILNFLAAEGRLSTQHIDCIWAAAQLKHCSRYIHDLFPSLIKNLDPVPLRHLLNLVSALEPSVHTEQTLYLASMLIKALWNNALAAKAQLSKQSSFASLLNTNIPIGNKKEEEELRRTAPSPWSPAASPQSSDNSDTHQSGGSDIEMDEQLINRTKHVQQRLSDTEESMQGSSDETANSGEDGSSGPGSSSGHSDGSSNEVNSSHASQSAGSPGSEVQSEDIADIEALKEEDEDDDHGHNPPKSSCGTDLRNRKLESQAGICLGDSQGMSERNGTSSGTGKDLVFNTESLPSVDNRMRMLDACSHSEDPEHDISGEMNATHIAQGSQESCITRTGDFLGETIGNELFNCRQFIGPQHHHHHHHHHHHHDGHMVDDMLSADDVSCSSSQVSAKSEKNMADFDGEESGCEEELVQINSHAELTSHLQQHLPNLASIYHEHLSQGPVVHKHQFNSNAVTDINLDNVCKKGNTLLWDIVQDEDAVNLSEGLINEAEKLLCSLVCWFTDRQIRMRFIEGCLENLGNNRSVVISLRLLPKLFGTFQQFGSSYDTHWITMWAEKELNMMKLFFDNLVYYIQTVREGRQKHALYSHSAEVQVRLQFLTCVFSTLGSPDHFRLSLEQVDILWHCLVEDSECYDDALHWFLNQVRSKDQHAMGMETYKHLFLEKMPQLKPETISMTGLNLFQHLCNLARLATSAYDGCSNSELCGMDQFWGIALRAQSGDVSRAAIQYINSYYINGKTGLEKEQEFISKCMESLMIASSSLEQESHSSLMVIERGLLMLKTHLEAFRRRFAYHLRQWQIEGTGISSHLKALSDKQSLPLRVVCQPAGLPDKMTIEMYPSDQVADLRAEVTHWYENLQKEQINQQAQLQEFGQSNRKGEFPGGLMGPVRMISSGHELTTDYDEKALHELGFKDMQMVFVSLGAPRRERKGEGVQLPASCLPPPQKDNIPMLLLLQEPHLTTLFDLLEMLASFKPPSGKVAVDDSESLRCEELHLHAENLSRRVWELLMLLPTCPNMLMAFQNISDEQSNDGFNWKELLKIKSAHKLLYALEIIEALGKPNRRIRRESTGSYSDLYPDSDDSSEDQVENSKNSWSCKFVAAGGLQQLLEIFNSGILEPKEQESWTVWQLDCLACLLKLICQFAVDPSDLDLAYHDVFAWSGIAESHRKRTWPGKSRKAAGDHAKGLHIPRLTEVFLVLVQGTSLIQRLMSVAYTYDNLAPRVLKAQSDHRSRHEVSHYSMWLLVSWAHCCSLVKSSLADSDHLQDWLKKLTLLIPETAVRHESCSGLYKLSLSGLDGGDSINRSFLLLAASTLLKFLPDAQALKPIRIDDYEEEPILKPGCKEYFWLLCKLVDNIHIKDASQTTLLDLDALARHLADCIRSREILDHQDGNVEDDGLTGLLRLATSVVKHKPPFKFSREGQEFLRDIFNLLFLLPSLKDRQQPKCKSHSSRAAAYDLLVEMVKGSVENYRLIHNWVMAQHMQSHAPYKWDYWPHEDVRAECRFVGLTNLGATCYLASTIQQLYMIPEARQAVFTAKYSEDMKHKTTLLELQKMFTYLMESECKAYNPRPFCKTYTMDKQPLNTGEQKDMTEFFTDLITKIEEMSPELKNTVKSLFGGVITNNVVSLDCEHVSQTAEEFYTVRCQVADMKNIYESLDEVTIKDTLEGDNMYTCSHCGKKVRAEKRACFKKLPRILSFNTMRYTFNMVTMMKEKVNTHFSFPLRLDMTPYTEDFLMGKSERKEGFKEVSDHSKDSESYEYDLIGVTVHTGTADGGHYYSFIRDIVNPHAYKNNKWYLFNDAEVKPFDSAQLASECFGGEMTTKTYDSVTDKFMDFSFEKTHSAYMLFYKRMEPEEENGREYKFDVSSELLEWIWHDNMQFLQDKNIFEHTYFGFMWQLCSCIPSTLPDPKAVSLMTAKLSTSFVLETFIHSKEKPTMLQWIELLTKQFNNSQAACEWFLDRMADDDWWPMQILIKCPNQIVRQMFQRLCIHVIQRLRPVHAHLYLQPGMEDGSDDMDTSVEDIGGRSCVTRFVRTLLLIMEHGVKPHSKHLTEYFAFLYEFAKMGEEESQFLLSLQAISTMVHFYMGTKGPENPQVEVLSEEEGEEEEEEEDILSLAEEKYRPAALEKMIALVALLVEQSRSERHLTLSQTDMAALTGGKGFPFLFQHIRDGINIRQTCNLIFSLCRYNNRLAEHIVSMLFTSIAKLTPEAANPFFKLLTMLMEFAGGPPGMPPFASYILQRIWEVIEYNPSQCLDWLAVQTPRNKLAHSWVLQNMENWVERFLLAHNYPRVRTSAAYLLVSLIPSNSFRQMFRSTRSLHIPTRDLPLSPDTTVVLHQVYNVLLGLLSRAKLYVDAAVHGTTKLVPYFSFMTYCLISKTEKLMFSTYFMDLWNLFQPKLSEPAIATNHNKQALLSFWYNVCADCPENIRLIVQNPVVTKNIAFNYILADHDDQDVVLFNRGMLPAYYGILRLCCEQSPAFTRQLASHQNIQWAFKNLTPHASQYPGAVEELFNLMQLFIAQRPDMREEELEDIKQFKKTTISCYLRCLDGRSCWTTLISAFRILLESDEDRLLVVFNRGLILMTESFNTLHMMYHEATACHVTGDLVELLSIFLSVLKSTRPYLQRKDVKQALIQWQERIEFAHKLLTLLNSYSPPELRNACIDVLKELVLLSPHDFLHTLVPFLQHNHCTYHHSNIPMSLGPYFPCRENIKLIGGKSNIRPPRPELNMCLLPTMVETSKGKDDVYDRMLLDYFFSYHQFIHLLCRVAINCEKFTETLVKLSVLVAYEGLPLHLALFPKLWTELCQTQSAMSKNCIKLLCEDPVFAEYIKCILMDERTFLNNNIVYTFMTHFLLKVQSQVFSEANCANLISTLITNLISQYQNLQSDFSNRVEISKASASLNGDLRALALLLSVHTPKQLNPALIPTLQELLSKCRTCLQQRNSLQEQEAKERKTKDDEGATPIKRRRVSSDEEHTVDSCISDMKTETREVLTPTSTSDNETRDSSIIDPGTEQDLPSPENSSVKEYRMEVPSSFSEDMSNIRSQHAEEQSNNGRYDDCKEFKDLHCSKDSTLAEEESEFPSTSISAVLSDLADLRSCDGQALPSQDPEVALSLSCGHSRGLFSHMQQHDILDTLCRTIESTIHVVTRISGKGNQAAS
Sequence of UniProt Q9Y5K5 (Q9Y5K5 whole entry): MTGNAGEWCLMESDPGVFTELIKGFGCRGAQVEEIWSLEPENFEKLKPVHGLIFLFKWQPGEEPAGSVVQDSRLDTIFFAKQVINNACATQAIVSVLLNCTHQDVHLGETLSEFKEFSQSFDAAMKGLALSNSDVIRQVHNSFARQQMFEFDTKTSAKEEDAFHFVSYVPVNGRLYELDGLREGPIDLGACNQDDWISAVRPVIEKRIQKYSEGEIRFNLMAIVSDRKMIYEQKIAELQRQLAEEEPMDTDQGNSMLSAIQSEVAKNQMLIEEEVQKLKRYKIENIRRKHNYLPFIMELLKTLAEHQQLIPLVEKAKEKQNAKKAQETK
Sequence of UniProt Q93009 (Q93009 whole entry, looked up): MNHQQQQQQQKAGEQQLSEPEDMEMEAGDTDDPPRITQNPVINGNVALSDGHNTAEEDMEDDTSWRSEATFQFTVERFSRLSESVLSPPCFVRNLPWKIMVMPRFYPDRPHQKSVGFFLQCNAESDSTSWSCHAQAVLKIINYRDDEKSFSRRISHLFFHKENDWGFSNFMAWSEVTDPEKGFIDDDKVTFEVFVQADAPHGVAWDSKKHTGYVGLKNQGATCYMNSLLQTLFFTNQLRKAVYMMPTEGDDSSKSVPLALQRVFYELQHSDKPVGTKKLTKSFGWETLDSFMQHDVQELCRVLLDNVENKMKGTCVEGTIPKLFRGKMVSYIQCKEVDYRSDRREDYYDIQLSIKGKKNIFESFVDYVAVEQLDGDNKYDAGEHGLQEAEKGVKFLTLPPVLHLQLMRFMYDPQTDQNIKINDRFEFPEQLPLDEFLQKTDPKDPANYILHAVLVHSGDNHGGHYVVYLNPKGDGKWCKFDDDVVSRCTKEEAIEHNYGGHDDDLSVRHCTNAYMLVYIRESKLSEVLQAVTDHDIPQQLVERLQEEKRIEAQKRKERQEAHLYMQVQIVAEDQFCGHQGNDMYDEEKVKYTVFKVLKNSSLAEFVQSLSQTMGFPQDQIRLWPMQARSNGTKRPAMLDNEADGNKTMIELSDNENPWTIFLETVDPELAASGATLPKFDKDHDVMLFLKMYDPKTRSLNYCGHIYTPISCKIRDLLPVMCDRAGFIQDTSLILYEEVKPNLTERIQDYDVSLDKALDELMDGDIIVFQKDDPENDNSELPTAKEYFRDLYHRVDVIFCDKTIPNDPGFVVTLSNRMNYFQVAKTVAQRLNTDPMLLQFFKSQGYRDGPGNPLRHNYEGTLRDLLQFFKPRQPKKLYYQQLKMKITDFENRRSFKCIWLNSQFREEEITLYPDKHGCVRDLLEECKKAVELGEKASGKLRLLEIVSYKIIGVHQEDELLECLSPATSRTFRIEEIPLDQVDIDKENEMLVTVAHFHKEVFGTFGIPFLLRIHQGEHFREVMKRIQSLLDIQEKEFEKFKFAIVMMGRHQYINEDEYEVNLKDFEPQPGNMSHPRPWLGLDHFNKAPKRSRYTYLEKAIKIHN

Row | Target | log2 ratio of Biotin-Ahx-Ub-VS probe labelling
1 | USP54 (UniProt Q70EL1) | -0.895 (inactive)
2 | UniProt Q5T2D3 | 0.0943 (inactive)
3 | USP28 (UniProt Q96RU2) | -0.496 (inactive)
4 | UniProt Q70EL2 | -0.569 (inactive)
5 | USP22 (UniProt Q9UPT9) | -0.0223 (inactive)
6 | OTUD6B (UniProt Q8N6M0) | 0.0579 (inactive)
7 | EIF3F (UniProt O00303) | -0.117 (inactive)
8 | USP36 (UniProt Q9P275) | -0.152 (inactive)
9 | USP16 (UniProt Q9Y5T5) | -0.694 (inactive)
10 | UCHL5 (UniProt Q9Y5K5) | -0.0548 (inactive)
11 | OTUD7B (UniProt Q6GQQ9) | -0.244 (inactive)
12 | USP14 (UniProt P54578) | -0.137 (inactive)
13 | USP7 (UniProt Q93009) | -1.57 (active)
14 | USP34 (UniProt Q70CQ2) | -0.17 (inactive)
15 | OTUB1 (UniProt Q96FW1) | 0.182 (inactive)
16 | USP9X (UniProt Q93008) | -0.225 (inactive)
17 | COPS5 (UniProt Q92905) | -0.307 (inactive)
18 | USP10 (UniProt Q14694) | -0.188 (inactive)
19 | USP46 (UniProt P62068) | -0.575 (inactive)
20 | YOD1 (UniProt Q5VVQ6) | 0.356 (inactive)
21 | BAP1 (UniProt Q92560) | -0.373 (inactive)
22 | UniProt P51784 | 0.125 (inactive)
23 | USP25 (UniProt Q9UHP3) | 0.409 (inactive)
24 | UniProt Q9UGI0 | 0.132 (inactive)

Same assay, conditions: compound concentration: 200uM; treatment time: 3 h

Row | Target | log2 ratio of Biotin-Ahx-Ub-VS probe labelling
25 | USP54 (UniProt Q70EL1) | -2.65 (active)
26 | UniProt Q5T2D3 | -0.112 (inactive)
27 | USP28 (UniProt Q96RU2) | -1.71 (active)
28 | UniProt Q70EL2 | -1.27 (active)
29 | USP22 (UniProt Q9UPT9) | -0.226 (inactive)
30 | OTUD6B (UniProt Q8N6M0) | -1.26 (active)
31 | EIF3F (UniProt O00303) | -0.406 (inactive)
32 | USP36 (UniProt Q9P275) | 0.149 (inactive)
33 | USP16 (UniProt Q9Y5T5) | -0.189 (inactive)
34 | UCHL5 (UniProt Q9Y5K5) | -1.36 (active)
35 | OTUD7B (UniProt Q6GQQ9) | -1.67 (active)
36 | USP14 (UniProt P54578) | -0.35 (inactive)
37 | USP7 (UniProt Q93009) | -2.52 (active)
38 | USP34 (UniProt Q70CQ2) | -1.47 (active)
39 | OTUB1 (UniProt Q96FW1) | -0.161 (inactive)
40 | USP9X (UniProt Q93008) | -1.96 (active)
41 | COPS5 (UniProt Q92905) | -0.222 (inactive)
42 | USP10 (UniProt Q14694) | -0.0346 (inactive)
43 | USP46 (UniProt P62068) | -2.77 (active)
44 | YOD1 (UniProt Q5VVQ6) | -0.373 (inactive)
45 | BAP1 (UniProt Q92560) | -1.76 (active)
46 | UniProt P51784 | -0.807 (inactive)
47 | USP25 (UniProt Q9UHP3) | -0.517 (inactive)
48 | UniProt Q9UGI0 | -0.542 (inactive)
